From PubChem BioAssay (Tox21)
Inconclusive results are not listed. Unmarked numbers belong to inactive results. The source made the active and inactive calls. Calls come from the whole dose curve.
% is set by controls: 0 for no effect and ±100 for the full control effect; potency is the fitted concentration of half-maximal effect.

Assay: qHTS assay to identify small molecule agonists of H2AX - cell viability counter screen (AID 1224847); note: nearly all actives have a fitted effect of over 30% in size; for activity change, negative = cytotoxicity: top concentration of the series differs between compounds
Details: CHO-K1 viability, CellTiter-Glo luminescence, 3 h; series mostly up to 154 µM; activity change, negative = cytotoxicity: at the top concentration
Text: National Center for Advancing Translational Sciences [NCATS]
NIH Chemical Genomics Center [NCGC]
U.S. Environmental Protection Agency [EPA]
National Institutes of Environmental Health Sciences [NIEHS]
National Toxicology Program [NTP]
U.S. Food and Drug Administration [FDA]
HTRF phospho-H2AX (Ser139) assay (Cisbio Bioassays, US) enables the quantitative detection of the histone variant H2AX when phosphorylated on serine 139. When double-stranded DNA breaks, either by ionizing radiation or endogenous physiological processes, H2AX becomes phosphorylated at Ser139. This phospho-Ser139 serves as a sensitive biomarker for the detection of such breaks, localizing the site of DNA repair. So, HTRF phospho-H2AX Ser139 is a pertinent assay to study genome stability, the cell cycle, DNA repair, and it serves as a biomarker for cancer, and to understand aging. Wild type CHO-K1 cells were used to identify the inducers of Phospho-H2AX Ser 139 from the Tox21 compound collections. Also cytotoxicity of the Tox21 10K compound library against the CHO-K1 cell line was tested by measuring the cell viability using CellTiter-Glo assay (Promega, Madison, WI).
Tox21 Assay Protocol Summary:
The CHO-K1 cells suspended in culture medium containing 10% FBS were dispensed at 1000 cells/ 3 ul/well in 1536-well white wall/solid bottom plates (Greiner Bio-One North America, NC) using a Multidrop Combi (Thermo Fisher Scientific Inc., Waltham, MA). After the assay plates were incubated at 37C overnight, 23 nl of compounds at 15 concentrations (from 5-48 columns) or positive control (from 1 to 4 columns) were transferred to the assay plates using a Pintool station (Wako, San Diego, CA) into each well resulting in a final DMSO concentration of 0.76%. After 3hr incubation at 37C, 3 uL/well CellTiter-Glo luminescent cell viability reagent (Promega Corporation, Madison, WI) was added using a Flying Reagent Dispenser (FRD) (Aurora Discovery, CA). After incubation at room temperature for 30 min, the luminescence intensity was read using a ViewLux plate reader (PerkinElmer, Waltham, MA).
In the case of `O=C1CCCCCCCCCCCCCC1`, the “activity change, negative = cytotoxicity” value is reported as -6.76%. With `Oc1ccc2c(c1)CCC2` the “activity change, negative = cytotoxicity” value was 3.14%. For `CCOc1ccc([N+](=O)[O-])cc1`, the “activity change, negative = cytotoxicity” value was -10.7%. In the case of `C=Cc1ccc(O)c(OC)c1`, the “activity change, negative = cytotoxicity” value is reported as -3.02%. In the case of `CCCCCCCCCCCCS(=O)(=O)Cl`, the activity change, negative = cytotoxicity is reported as 2.47% [at 31.6 µM]. In the case of `Clc1ccc2c(Cl)ccnc2c1`, the “activity change, negative = cytotoxicity” value is reported as 1.23%. In the case of `CC(C)(c1ccc(Oc2ccc(N)cc2)cc1)c1ccc(Oc2ccc(N)cc2)cc1`, the Potency is reported as 80 µM (active). With `O=[N+]([O-])c1ccc(CO)cc1` the “activity change, negative = cytotoxicity” value was 0.0143%. With `Cc1c[nH]c(=O)[nH]c1=O` the “activity change, negative = cytotoxicity” value was 2.39%. With `CC(C)(C)c1cc(CCC(=O)OCCSCCOC(=O)CCc2cc(C(C)(C)C)c(O)c(C(C)(C)C)c2)cc(C(C)(C)C)c1O` the “activity change, negative = cytotoxicity” value was -2.24% [at 70.9 µM]. With `CN1CCN(C)CC1` the “activity change, negative = cytotoxicity” value was 1.32%. For `CCc1c(C)cc(N)c(CC)c1N`, the “activity change, negative = cytotoxicity” value was 9.82%. With `C1=CCCC1` the “activity change, negative = cytotoxicity” value was -1.36%. With `C/C=C/C(=O)C1=C(C)C=CCC1(C)C` the “activity change, negative = cytotoxicity” value was 0.999%. For `Cc1ccc2sc3cccc(C)c3c2c1`, the “activity change, negative = cytotoxicity” value was -1.1%. With `C=COCCCC` the “activity change, negative = cytotoxicity” value was 0.96%. For `CCCCCCCCCCCCCCCCC(C(=O)O)C(O)(CC(=O)O)C(=O)O` (stereo not given), the “activity change, negative = cytotoxicity” value was -9.42% [at 70.9 µM]. For `Nc1cc([N+](=O)[O-])ccc1Cl`, the “activity change, negative = cytotoxicity” value was -0.622%. With `O[Si](c1ccccc1)(c1ccccc1)c1ccccc1` the Potency was 101 µM (active). For `CCSCC`, the “activity change, negative = cytotoxicity” value was -4.08%. For `CC(=O)CC(N)=O`, the “activity change, negative = cytotoxicity” value was -0.729%. In the case of `Cc1ccc2nc(-c3ccc(N)cc3)sc2c1S(=O)(=O)O`, the “activity change, negative = cytotoxicity” value is reported as -0.482% [at 70.9 µM]. Work on `C=C[Si](C)(C)Cl` yielded an activity change, negative = cytotoxicity of -1.05% [at 14 µM]. For `CCC(C)(C)c1ccc(CC(C)CN2C[C@@H](C)O[C@@H](C)C2)cc1` (stereo not given in full), the Potency was 55.2 µM (active). For `C/C=C/C(=O)OCC(C)C`, the “activity change, negative = cytotoxicity” value was 0.903%. With `C=CC(=O)OCC(Br)CBr` (stereo not given) the “activity change, negative = cytotoxicity” value was 3.81%. With `CCOC(=O)[C@H](C)O` the “activity change, negative = cytotoxicity” value was -1.34%. For `Brc1cc(Br)cc(Br)c1`, the “activity change, negative = cytotoxicity” value was -1.09%. For `O=C(NCc1ncc(C(F)(F)F)cc1Cl)c1c(Cl)cccc1Cl`, the “activity change, negative = cytotoxicity” value was -0.241%. In the case of `CCN(CC)c1ccc2c(c1)Oc1cc(N(CC)CC)ccc1C21OC(=O)c2ccccc21`, the Potency is reported as 15.6 µM (active). With `Cc1ccc2n[nH]nc2c1` the “activity change, negative = cytotoxicity” value was 5.9%. In the case of `CCOc1nc(F)cc2nc(S(=O)(=O)Nc3c(Cl)cccc3C(=O)OC)nn12`, the “activity change, negative = cytotoxicity” value is reported as -4.27%. In the case of `CCc1cccc(CC)c1`, the “activity change, negative = cytotoxicity” value is reported as 0.689%. With `CC(C)(C)C1=CC(=O)C(C(C)(C)C)=CC1=O` the “activity change, negative = cytotoxicity” value was 3.13% [at 70.9 µM]. With `CC(C=O)c1ccccc1` (stereo not given) the “activity change, negative = cytotoxicity” value was 0.307%. With `NCc1cccc(C2CCN(C(=O)c3ccc(C#Cc4ccccc4F)o3)CC2)c1` the Potency was 56.6 µM (active). In the case of `Oc1ccc(C2(c3ccc(O)c(C4CCCCC4)c3)CCCCC2)cc1C1CCCCC1`, the Potency is reported as 22.5 µM (active). In the case of `Nc1cc([N+](=O)[O-])cc(Cl)c1O`, the “activity change, negative = cytotoxicity” value is reported as 0.282%. For `c1ccc(-c2nc3ccccc3[nH]2)cc1`, the Potency was 89.8 µM (active). In the case of `C=CC(C)(C)O`, the “activity change, negative = cytotoxicity” value is reported as 2.13%.
